ALDH1A1 inh – ALDH1A1 (human) enzyme inhibition | P00352 | Purified ALDH1A1, NADH fluorescence, propionaldehyde substrate | Potency, µM (top dose mostly 75.3 µM), most hits filed as inhibitors | hit rate 7.3% among 220,000
Target sequence (P00352 whole entry, looked up): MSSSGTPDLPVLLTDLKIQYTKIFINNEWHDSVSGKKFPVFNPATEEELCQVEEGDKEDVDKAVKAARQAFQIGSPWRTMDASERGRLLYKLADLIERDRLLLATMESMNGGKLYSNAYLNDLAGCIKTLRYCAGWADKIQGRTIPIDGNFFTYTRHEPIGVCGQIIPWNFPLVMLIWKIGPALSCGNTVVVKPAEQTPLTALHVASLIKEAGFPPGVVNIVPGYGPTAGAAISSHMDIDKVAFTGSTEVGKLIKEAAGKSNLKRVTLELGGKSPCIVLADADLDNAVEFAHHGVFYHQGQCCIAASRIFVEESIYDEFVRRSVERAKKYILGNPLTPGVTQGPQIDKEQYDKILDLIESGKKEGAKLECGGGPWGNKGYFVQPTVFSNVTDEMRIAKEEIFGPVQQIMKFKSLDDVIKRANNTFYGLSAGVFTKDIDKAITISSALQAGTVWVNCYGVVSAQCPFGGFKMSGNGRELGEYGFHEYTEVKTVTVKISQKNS
Tau fibril ThT – tau fibrillization inhibition (ThT binding); Potency, µM (doses to about 57.4 µM), hits mostly inhibitors; recombinant tau K18 P301L, heparin-induced fibrillization, ThT fluorescence; hit rate 2.1% among 270,000; AID 1460; P10636; active = well fitted curve in the direction sought with a large enough effect; inconclusive = small, poorly fitted or top-dose-only effect, or another doubt; inactive = no such curve, though single readings can be large; an effect the other way counts as inactive or inconclusive; note: nearly all actives have a fitted effect of over 55% in size
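Heparin-induced fibrillization of the P301L-mutant K18 repeat-domain fragment of human tau was followed by ThT binding in quantitative high-throughput format.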
Tau FP inhib – blocks human tau fibril formation measured by polarization; P10636; K18 P301L tau heparin fibrillization, Alexa594 FP, 6 h; Potency, µM (top dose mostly 57.7 µM), hits mostly inhibitors; hit rate 0.39% among 280,000; AID 1468; active = well fitted curve in the direction sought with a large enough effect; inconclusive = small, poorly fitted or top-dose-only effect, or another doubt; inactive = no such curve, though single readings can be large; an effect the other way counts as inactive or inconclusive; note: nearly all actives have a fitted effect of over 55% in size
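Human tau K18 […] P301L fragment, 15 uM unlabeled plus 0.24 uM Alexa 594-labeled tau (final), with compound and 20 uM heparin in 100 mM sodium acetate pH 7; 6 hr at 37 C, then Alexa 594 FP read.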
Tau fluor cs – counter-screen for tau fibril formation inhibitors; hit rate 0.93% among 280,000; AID 1463; tau K18 P301L Alexa594 fluorescence, heparin fibrillization; Potency, µM (highest dose often 57.7 µM); active = well fitted curve in the direction sought with a large enough effect; inconclusive = small, poorly fitted or top-dose-only effect, or another doubt; inactive = no such curve, though single readings can be large; an effect the other way counts as inactive or inconclusive; note: nearly all actives have a fitted effect of over 55% in size
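Human tau K18 P301L (15 uM unlabeled, 0.24 uM Alexa 594-labeled) in 100 mM sodium acetate pH 7 with 20 uM heparin, 6 hr at 37 C. ThT 30 uM added, 1 hr ambient; Alexa 594 FP and total fluorescence read at 555/632 nm.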
HPGD inh – HPGD (human) dehydrogenase inhibition. purified HPGD, NADH fluorescence kinetic, PGE2 substrate. hit rate 4.3% among 150,000. Potency, µM, actives largely listed as inhibitors. AID 894
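NADH formation kinetics: reaction with 30 uM PGE2 and 1 mM NAD+ (final), 20 nM enzyme, Tris-HCl pH 8 with Tween 20, after 15 min compound preincubation at room temperature. Fluorescence change, last versus first of five reads.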
JMJD2E inh – JMJD2E (human) inhibition. JMJD2E catalytic domain, FDH-coupled NADH fluorescence (FDH is formaldehyde dehydrogenase). hit rate 1.6% among 230,000. AID 2147. Potency, µM (titrated, usually from 57.1 µM), hits mostly inhibitors; note: nearly all actives have a fitted effect of over 50% in size
A number is an active result; n = inactive; u = inconclusive; x = no result shown; ! = a repeat was not active; [ ] = remark or other dose. Shown are actives, neighbours in structure and some others; about 9.9% of the full set was active somewhere. Unless noted, calls come from the whole dose curve; as a rule, active = well fitted inhibition curve with a large enough effect (not every such curve was filed as active); inconclusive = small, poorly fitted or top-dose-only effect, or another doubt; inactive = no such curve, though single readings can be large or run the other way.

SMILES	ALDH1A1 inh	Tau fibril ThT	Tau FP inhib	Tau fluor cs	HPGD inh	JMJD2E inh
Cc1cc2c(N=O)c(NO)ccc2[nH]1	n	u	n	n	n	11.2µM
COc1ccc(Oc2ncc3ncc(=O)n(Cc4ccc(F)cc4)c3n2)cc1	u	x	x	x	31.6µM	x
O=C(NCC1CCCO1)c1ccc(COc2ccccc2Br)cc1 (stereo unspecified)	n	u	n	n	4µM	n
C/C(=N/N=C(/N)SCc1ccccc1)C(C)(C)C	u	n	n	n	x	n
CC1=C(C)C(c2ccccc2)NC(=S)N1 (stereo unspecified)	12.6µM	n	n	n	n	n
O=C(CSc1ccccc1C(=O)O)NC1CCCCCCC1	u	n	n	n	n	n
O=C1COc2ccc(C(=O)COC(=O)c3cnc(Cl)c(Cl)c3)cc2N1	1.26µM	u	n	n	x	n
FC(F)Oc1ccc(NC(=S)NCc2ccccc2)cc1Cl	u	n	u	u	14.1µM	n
Nc1nnc(SCCCC(=O)c2ccc(F)cc2)s1	u	n	n	n	n	n
Clc1ccc(-c2nnc3n2CCCC3)cc1	n	n	n	n	n	n
CC(=O)C1=C(C)NC(SCC(=O)c2ccccc2)=C(C#N)C1CC(C)C (stereo unspecified)	7.1µM	n	n	n	32µM	u
CCOC(=O)CSc1nc2cc(C)ccc2cc1C#N	n	u	n	n	n	n
O=C(Cn1c(=O)n(Cc2ccccc2)c(=O)c2ccccc21)NCc1ccco1	n	n	n	n	n	n
Clc1cccc(Cl)c1CNc1ccc(N2CCCC2)cc1	15.8µM	7.94µM	u	u	x	12.6µM
Cc1cccc2c1-c1sc(C(=O)N(C)c3cccc(C(F)(F)F)c3)cc1CO2	x	u	n	u	x	x
CCN(CC)c1ccc(C(=O)NCc2ccc3c(c2)CCN3C(=O)c2ccc(F)cc2)cc1	x	n	n	n	x	x
CC1CN(C(=O)c2cc(S(=O)(=O)N3CCCC3)c(Cl)cc2Cl)CC(C)O1 (stereo unspecified)	n	n	n	n	n	n
COc1ccccc1CNC(=O)CSc1ccc(C)cc1	n	n	n	n	14.1µM	n
CC(C)CCN1CCc2nc(-c3ccccc3)c3c(c2C1)COC(C)C3 (stereo unspecified)	n[13.5 µM]	n[11.5 µM]	n[11.6 µM]	n[11.6 µM]	x	x
C#CCOCCOCCOCCNc1nc(N2CCN(C(=O)[C@H]([C@@H](C)CC)n3cc([C@@H](N)CO)nn3)CC2)nc(N2CCN(C(=O)[C@H](CCCCN)n3cc([C@@H](N)CC(C)C)nn3)CC2)n1	n	n	n	n	x	n
Cc1cccc(C(=O)N[C@H](C(=O)Nc2cccc(S(=O)(=O)N3CCCC3)c2)C(C)C)c1	x	x	n	n	x	n
COc1ccccc1C1=Nn2c(COc3ccccc3)nnc2SC1	14.1µM	u	u	n	x	u
Fc1ccc(-n2nnc(-c3ccnc4ccccc34)n2)cc1	n	u	n	n	x	n
CC1(C)Cc2c(C#N)c(SCC(=O)c3ccccc3)nc(N3CCOCC3)c2CS1	13µM	n	n	n	n	u
O=[N+]([O-])c1ccc(O)c(N=Cc2sc3ccccc3c2O)c1	u	4.47µM	n	u	14.1µM	7.08µM
SMILES	ALDH1A1 inh	Tau fibril ThT	Tau FP inhib	Tau fluor cs	HPGD inh	JMJD2E inh
O=C(N/N=C\c1cn[nH]c1-c1ccc(Cl)cc1)c1cccs1	x	x	n	n	x	u
Cc1c(C(=O)NCc2ccccc2)sc2nc3n(c(=O)c12)CCC3	x	n	n	u	x	x
COC(=O)C1CCN(C(=O)COc2cc3sc(C)nc3c3sccc23)CC1	11µM	n	n	n	n	n
Cc1ccc(NC(=O)c2ccccc2NS(=O)(=O)c2ccc(Cl)s2)cc1S(=O)(=O)N1CCOCC1	u	u	n	n	n	n
Cc1c(C(=O)NCc2cccc(F)c2)oc2c1-c1[nH]ncc1CC2	x	n	n	n	x	x
NC(=O)CN1C(=O)C2(SCC(=O)N2c2cccc(F)c2)c2ccccc21 (stereo unspecified)	x	n	n	n	x	x
N[C@@H](Cc1[nH]nc2ccccc12)C(=O)O	n[13.5 µM]	x	x	x	n	x
N#Cc1c(N)sc(=S)c2c1CCCCC2	u	12.6µM	u	u	15.8µM	22.4µM
